Growth data for eight molecules are collected here from PubChem BioAssay (NCI).

The panel holds about 83,000 compounds, 20% with a hit somewhere; the sample as a whole holds those more often.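 Each cell line was grown in a 96-well plate and treated with one concentration of compound for 48 hours. Values below 10 were considered active.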 Unmarked numbers belong to inactive results. Activity calls are given as the source filed them.

What all share (test): NCI-60 one-dose screen, 48 h (100 = growth as untreated, 0 = no growth, -100 = all killed)
Common to all, as to details: 10 µM unless noted

For experiment [1], the system named is DU-145 prostate.
Experiment [2] has as its system K-562 leukemia.
In experiment [3] the test system is MALME-3M melanoma.
The subject of experiment [4] is MDA-MB-231 breast.
The subject of experiment [5] is RXF 393 renal.
In experiment [6] the test system is SF-268 CNS.
Experiment [7] deals with SF-295 CNS.
Experiment [8] has as its system SF-539 CNS.
In experiment [9] the test system is UACC-257 melanoma.
The subject of experiment [10] is M14 melanoma.
Experiment [11] has as its system HCT-15 colon.
For experiment [12], the system named is HT29 colon.
The test system of experiment [13] is SNB-75 CNS.
The subject of experiment [14] is U251 CNS.
The test system of experiment [15] is PC-3 prostate.
Experiment [16] has as its system SK-MEL-5 melanoma.
The test system of experiment [17] is UACC-62 melanoma.
The test system of experiment [18] is SK-MEL-28 melanoma.
The subject of experiment [19] is LOX IMVI melanoma.
Experiment [20] relates to SNB-19 CNS.

Regarding `CC(C)C1=NOC(=O)C1=Cc1cn(-c2ccccc2)nc1-c1ccccc1`, the growth was 80.8% in experiment [1]; 42.2% in [2]; 90.5% in experiment [3]; 97.4% in [4]; 70.3% in [5]; 93.9% in experiment [6]. Moreover, the growth was 98.1% in [7]; 91.3% in experiment [8]; 94.1% in [9]; 76.2% in experiment [10]; 77.4% in [11]; 49.2% in [12]. Further, the growth is 72.5% in experiment [13]; 53% in experiment [14]; 67.9% in experiment [15]; 91.6% in experiment [16]; 76.1% in [17]; 95.1% in experiment [18].

As to `N#CC1C(=O)NC(c2ccccc2[N+](=O)[O-])c2sc3c(F)cccc3c21` (centres undefined), the growth is 89.9% in experiment [1]; 35.9% in [2]; 74.7% in experiment [3]; 75.6% in [4]; 69.9% in experiment [5]; 86.7% in [6]. Further, the growth was 20.8% in experiment [7]; 85.7% in experiment [8]; -37.3% (active) in experiment [9]; 92.7% in experiment [10]; 87.8% in experiment [11]; 85.3% in experiment [12]. In addition, the growth in experiment [13] is 82.6%; in experiment [14], 42.6%; in experiment [15], 80%; in [16] it was 75.2%; in [17], 9.47% (active); in experiment [19], 91.4%. Further, in [18], the growth was 111%.

`COc1ccc(C(=O)/C=C/c2ccccn2)c(O)c1`: the growth in experiment [1] was 45.1%; in [2] it was 41.9%; in experiment [3], 88.2%; in [4], 82.4%; in [5], 56.2%; in experiment [6], 90.5%. Moreover, the growth in experiment [7] was 97.1%; in experiment [8] it was 49.4%; in experiment [9], 100%; in [10] it was 86.6%; in experiment [11], 39.7%; in experiment [12], 72.2%. The growth was 73.1% in experiment [20]; 87.5% in [14]; 95.5% in experiment [15]; 95% in experiment [16]; 90.8% in [17]; -54.9% (active) in experiment [19].

Turning to `CCOC(=O)c1c[nH]c2cc(OCC3CC3)c(OCC3CC3)cc2c1=O`, the growth was 102% in [1]; 121% in experiment [2]; 106% in experiment [3]; 119% in [4]; 114% in experiment [5]; 109% in [6]. The growth was 103% in experiment [7]; 105% in experiment [8]; 115% in [9]; 115% in [10]; 104% in [11]; 111% in experiment [12]. Moreover, the growth in [13] is 114%; in [14], 119%; in experiment [15] it was 95.1%; in experiment [16], 112%; in experiment [17], 104%; in experiment [19], 113%. Also, the growth in experiment [18] was 110%.

Consider `N#Cc1c(N2CCOCC2)nc(=S)[nH]c1-c1ccco1`, for which the growth in experiment [1] was 79.2%; in experiment [2], 88.4%; in experiment [3] it was 2.17% (active); in experiment [4], 61.1%; in experiment [5], 71.3%; in experiment [6], 77.3%. For the same molecule, the growth in experiment [7] is 47.4%; in experiment [8] it was 78.5%; in [9], 92.8%; in experiment [10] it was 39.8%; in [11], 71.4%; in experiment [12], 63.7%. The growth in [13] was 15.9%; in experiment [14] it was 76.4%; in experiment [15], 42.6%; in experiment [16] it was 62.6%; in [17], 43.7%; in experiment [19], 63.7%. In addition, the growth in [18] is 77.6%.

Consider `CCCCC1COc2cccc3c2N1C=C/C3=C\C(=O)n1ccc2ccccc21` (centres undefined), for which the growth is 99.1% in experiment [1]; 19.2% in [2]; 69.3% in experiment [3]; 85.1% in experiment [4]; 87% in [5]; 94.5% in experiment [6]. Further, the growth in [7] was 80.7%; in experiment [8], 97.2%; in experiment [9] it was 85.6%; in experiment [10], 56%; in experiment [11], 47.6%; in experiment [12] it was 43.9%. Moreover, the growth is 14.5% in [13]; 76.5% in [14]; 65.9% in experiment [15]; 78.5% in experiment [16]; 56.3% in experiment [17]; 76% in [19].

For the molecule `C=C(C)[C@@H]1CC[C@]2(COCCC#N)CC[C@]3(C)[C@H](CC[C@@H]4[C@@](C)(CCCNCCC#N)[C@H](C(=C)C)CC[C@]43C)[C@@H]12`, the growth in experiment [1] is 46.4% [100 µM]; in [2], 7.57% [100 µM] (active); in experiment [3] it was -47.8% [100 µM] (active); in [4], 13.9% [100 µM]; in experiment [5] it was -11.8% [100 µM] (active); in experiment [6], 53% [100 µM]. Also, the growth in experiment [7] is 65.2% [100 µM]; in [8], -20% [100 µM] (active); in experiment [9], 27.6% [100 µM]; in experiment [10], 32.4% [100 µM]; in [11], 35.7% [100 µM]; in experiment [12], 2.94% [100 µM] (active). The growth in experiment [13] was 40.8% [100 µM]; in experiment [14], 5.95% [100 µM] (active); in [15], 20.1% [100 µM]; in [16] it was 2.58% [100 µM] (active); in experiment [17] it was 29.8% [100 µM]; in [19] it was -74.4% [100 µM] (active). Besides, in experiment [18], the growth was -37.3% [100 µM] (active).

With `O=C(NCc1ccc(Cn2c(=O)sn(-c3ccccc3)c2=O)cc1)OCc1ccc2c(Br)cc(Br)c(O)c2n1`, the growth was -89.6% (active) in experiment [1]; 5.05% (active) in [2]; -76.7% (active) in experiment [3]; -53.4% (active) in [4]; -90.9% (active) in experiment [5]; -59.9% (active) in experiment [6]. Besides, the growth was 9.81% (active) in [7]; -93.6% (active) in experiment [8]; -17.2% (active) in experiment [9]; -62.6% (active) in experiment [10]; -10.2% (active) in [11]; -66.6% (active) in [12]. The growth in [13] is -93.8% (active); in experiment [14], -83.6% (active); in experiment [15], -56.1% (active); in [16], -97.4% (active); in experiment [17], -76.1% (active); in experiment [19] it was -92.3% (active). Besides, the growth in [18] was -69.9% (active).
